The test system of experiment [1] is transactivating tegument protein VP16 (Human herpesvirus 1). Nature of the experiment: VP16 transactivation reporter inhibitors, counter-screen for SRC2 inhibitor project, cell-based, luminescence, single concentration (AID 652007). To be noted: cell-based VP16 transactivation luciferase reporter, at 8.9 µM, hits give high values.
Experiment [2] addresses Nuclear receptor coactivator 2 (Homo sapiens) (UniProt Q15596). Nature of the experiment: SRC2 coactivator transcriptional activity inhibitors, confirmation, cell-based, luminescence, HEK293, triplicate (AID 652008;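 active = mean inhibition above 46.5%, the solvent-only control mean plus 3 SD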;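 note: 0% = DMSO-treated cells and 100% = Gossypol at 36 µM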). The settings on record: HEK293 GAL4-SRC2 luciferase reporter, at 8.9 µM, hits give high values. For orientation: Reporter assays use an easily measured gene product as a stand-in for the process of interest.

Experiment [3] can be described thus: compounds interfering with TAMRA-BSA probe, counter-screen for TCR-CD3 interaction inhibitor project, biochemical, fluorescence, TAMRA-labeled BSA (AID 652035; in the data active = inhibition above about 23%;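 note: 0% = buffer low control and 100% = reference high control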). The settings on record: TAMRA-labeled BSA probe fluorescence counterscreen; at 9.4 µM; hits give high values. Background: Counterscreens check selectivity or assay interference.
Experiment [4] relates to T-cell receptor (TCR)-CD3 interaction, human. In words: TCR-CD3 interaction inhibitors, retest, confirmation, biochemical, fluorescence, TAMRA-labeled TCR probe (AID 652036; in the data active = inhibition above about 19%). To be noted: TAMRA-labeled TCR probe fluorescence binding assay; at 9.4 µM; hits give high values.
Experiment [5] is described as follows: Gal4-VP16 luciferase reporter inhibitors, counter-screen for COUP-TFII antagonist project, cell-based, luminescence, HEK293 (AID 687007; in the data active = inhibition above about 13%). The settings on record: at 8.5 µM, hits give high values.
In experiment [6] the target is COUP transcription factor 2 (Homo sapiens) (UniProt P24468). In words: NR2F2 transcriptional activity inhibitors, confirmation, cell-based, luciferase reporter, HEK293, triplicate (AID 687008;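 active = mean inhibition over three repeats above a set limit taken from the earlier primary screen, cut at about 38% in these data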;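 note: 100% = cells given the luciferase reporter alone without the COUP-TF2 vector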). To be noted: HEK293 NGFI-A luciferase reporter, luminescence; at 8.5 µM; hits give high values.

Each structure is given as a SMILES string. Unmarked numbers belong to inactive results. This is one part of the list. Activity calls are given as the source filed them. Cut-off read from the data, not from the text of the source, unless noted: active = inhibition above about 36%; inactive = the rest.

Nuclear receptor coactivator 2 (Homo sapiens), sequence (Q15596 whole entry, looked up, the tested form may be a part): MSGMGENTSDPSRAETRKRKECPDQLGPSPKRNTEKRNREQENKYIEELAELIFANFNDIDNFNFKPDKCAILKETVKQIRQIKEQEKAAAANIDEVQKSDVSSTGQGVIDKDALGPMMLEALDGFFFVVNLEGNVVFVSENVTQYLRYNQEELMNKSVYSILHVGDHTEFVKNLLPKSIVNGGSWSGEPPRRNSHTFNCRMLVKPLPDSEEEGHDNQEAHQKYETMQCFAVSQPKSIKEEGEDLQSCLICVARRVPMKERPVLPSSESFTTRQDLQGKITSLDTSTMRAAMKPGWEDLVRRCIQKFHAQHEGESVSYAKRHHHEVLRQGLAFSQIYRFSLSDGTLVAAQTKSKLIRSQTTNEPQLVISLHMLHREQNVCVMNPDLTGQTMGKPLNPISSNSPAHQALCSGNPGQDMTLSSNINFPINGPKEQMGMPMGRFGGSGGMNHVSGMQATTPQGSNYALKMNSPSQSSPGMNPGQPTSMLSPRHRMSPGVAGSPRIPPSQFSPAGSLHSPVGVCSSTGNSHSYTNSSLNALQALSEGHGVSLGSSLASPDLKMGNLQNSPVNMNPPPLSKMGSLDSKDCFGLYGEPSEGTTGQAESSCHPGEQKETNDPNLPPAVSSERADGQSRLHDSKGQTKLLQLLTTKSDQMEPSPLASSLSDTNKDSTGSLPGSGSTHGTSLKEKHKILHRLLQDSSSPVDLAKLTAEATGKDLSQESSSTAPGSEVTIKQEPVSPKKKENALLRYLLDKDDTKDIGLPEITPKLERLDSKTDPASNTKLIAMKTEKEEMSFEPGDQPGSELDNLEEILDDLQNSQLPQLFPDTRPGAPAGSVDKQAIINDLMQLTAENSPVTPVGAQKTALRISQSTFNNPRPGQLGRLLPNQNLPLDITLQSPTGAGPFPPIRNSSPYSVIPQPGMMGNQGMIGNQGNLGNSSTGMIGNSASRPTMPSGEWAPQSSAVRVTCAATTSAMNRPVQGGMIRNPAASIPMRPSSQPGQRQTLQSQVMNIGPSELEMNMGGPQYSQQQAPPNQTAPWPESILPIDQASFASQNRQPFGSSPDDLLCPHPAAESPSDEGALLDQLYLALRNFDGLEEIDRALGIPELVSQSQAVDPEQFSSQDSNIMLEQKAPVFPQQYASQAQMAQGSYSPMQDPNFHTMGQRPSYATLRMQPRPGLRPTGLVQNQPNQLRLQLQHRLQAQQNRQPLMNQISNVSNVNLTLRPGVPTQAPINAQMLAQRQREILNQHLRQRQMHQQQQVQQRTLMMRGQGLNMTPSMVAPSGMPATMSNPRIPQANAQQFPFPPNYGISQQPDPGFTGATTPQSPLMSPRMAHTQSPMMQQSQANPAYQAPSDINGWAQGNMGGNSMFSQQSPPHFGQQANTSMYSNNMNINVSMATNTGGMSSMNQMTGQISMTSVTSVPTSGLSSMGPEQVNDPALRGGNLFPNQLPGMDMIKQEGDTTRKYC
COUP transcription factor 2 (Homo sapiens), sequence (P24468 whole entry, looked up): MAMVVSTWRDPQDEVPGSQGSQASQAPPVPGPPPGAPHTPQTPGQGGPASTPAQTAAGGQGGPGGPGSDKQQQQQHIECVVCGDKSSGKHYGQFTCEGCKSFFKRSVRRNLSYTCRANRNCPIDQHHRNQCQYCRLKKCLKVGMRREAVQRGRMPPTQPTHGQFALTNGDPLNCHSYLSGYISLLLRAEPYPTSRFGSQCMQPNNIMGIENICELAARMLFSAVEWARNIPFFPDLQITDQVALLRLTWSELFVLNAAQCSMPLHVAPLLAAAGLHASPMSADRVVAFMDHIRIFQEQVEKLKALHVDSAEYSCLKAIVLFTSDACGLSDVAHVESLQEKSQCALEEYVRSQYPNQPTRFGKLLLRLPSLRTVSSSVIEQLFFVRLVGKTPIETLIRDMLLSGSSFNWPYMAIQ

The term inhibition denotes the relative decrease from the control value, in per cent. As to `CCN(CC)c1ccc(/C=C/c2cc(-c3ccccc3)c3ccccc3n2)cc1`, the figures for the inhibition in experiment [1] and in experiment [2] were -11.2% and -13.1%, respectively.

With `COc1ccccc1N(CC(=O)N/N=C(\C)c1ccccc1O)S(=O)(=O)c1ccc(C)cc1`, the inhibition was 12.9% in experiment [1], 25.4% in experiment [2], -17.6% in experiment [3] and 14.3% in experiment [4].

With `CN(C)c1ccc(/C=C2\SC(=O)N(CCc3nnc(N)s3)C2=O)cc1`, the inhibition in experiment [1] was -23.4%; in experiment [2], 27.1%.

As to `C[C@H]1CCC/C=C/C(=O)c2c(O)cc(O)cc2CC(=O)O1`, the inhibition was 41.5% (active) in experiment [1], 55.5% (active) in experiment [2], 49.3% (active) in experiment [5] and -1.02% in experiment [6].

On to `Nc1ccc(Oc2ccc3c(c2)C(=O)N(CC2CCCO2)C3=O)cc1` (centres undefined), for which the inhibition in experiment [1] is -45.6%; in experiment [2] it was 52.8% (active).

With `Cc1c(CCC(=O)N2CCC[C@H]2C(=O)O)c(=O)oc2c(C)c3oc4c(c3cc12)CCCC4`, the inhibition in experiment [1] was 39% (active); in experiment [2], 37.5%.

Turning to `Oc1cccc(C(Nc2nccs2)c2ccc3cccnc3c2O)c1` (centres undefined), the inhibition in experiment [1] is -15.2%; in experiment [2], 7.61%.

As for `CC(C)(C)c1ccc(SCCc2ccncc2)cc1`, the inhibition is -28.2% in experiment [1] and -4.99% in experiment [2].

Regarding `O=C(NCc1cccnc1)/C(=C\c1ccc(-c2ccc(Cl)c(Cl)c2)o1)S(=O)(=O)c1ccccc1`, the results for the inhibition in experiment [1] and in experiment [2] were 75.3% (active) and 66.9% (active), respectively.

Regarding `C=C(C(=O)c1ccccc1)C(c1ccccc1)C(C)C(=O)c1ccccc1` (centres undefined), the inhibition was 28.8% in experiment [1] and 31.4% in experiment [2].

For the compound `c1cc(-c2nnc3n2N=C(c2ccc4c(c2)OCO4)CS3)ccn1`, the inhibition in experiment [1] was -3.48%; in experiment [2], 42.4%.

For the compound `COc1cc(NC(=O)CSc2nnc3c(C)cc4cc(C)cc(C)c4n23)c(C(=O)O)cc1OC`, the inhibition in experiment [1] was -9.86%; in experiment [2], -11.4%.

On to `Cc1ccc([N+](=O)[O-])cc1N(CC(=O)Nc1ccc(S(=O)(=O)Nc2cccc(C(F)(F)F)c2)cc1)S(C)(=O)=O`, for which the inhibition was -13.7% in experiment [1] and -3.19% in experiment [2].

In the case of `COc1cccc(/C=C2/SC(=S)N(CCCC(=O)Nc3ccc(O)cc3)C2=O)c1`, the inhibition in experiment [1] was 51.1% (active); in experiment [2], 23.7%.

In the case of `COc1cccc(NC(=O)Nc2nnc(CC(=O)Nc3ccccc3)s2)c1`, the inhibition in experiment [1] was -11%; in experiment [2], 21.1%.

As to `CN(C)c1ccc(C2Nc3ccccc3C(=O)N2CCCN2CCOCC2)cc1` (centres undefined), the inhibition in experiment [1] was -12.2%; in experiment [2] it was 2.92%.

Take `O=C(Nc1nnc(SCc2ccc(F)cc2)s1)c1cccnc1Cl`: the inhibition is -9.69% in experiment [1] and -19.9% in experiment [2].

In the case of `CC(C)c1nnc(NC(=O)c2nc(S(=O)(=O)Cc3ccccc3F)ncc2Cl)s1`, the inhibition in experiment [1] was 16.4%; in experiment [2], 48% (active).

For the compound `Cc1c(NC(=O)COC(=O)C23CC4CC(CC(O)(C4)C2)C3)c(=O)n(-c2ccccc2)n1C`, the inhibition was 2.86% in experiment [1] and 3.79% in experiment [2].

Regarding `CCN(CC)S(=O)(=O)c1ccc(/C=C/C(=O)OCC(=O)NCc2ccc3c(c2)OCO3)cc1`, the inhibition in experiment [1] is -0.7%; in experiment [2], -11.1%.

With `Cc1c(CCC(=O)N2CCC(C(=O)O)CC2)c(=O)oc2cc3oc4c(c3cc12)CCCC4`, the inhibition in experiment [1] was 33.6%; in experiment [2], 61% (active).

Consider `O=C(c1ccc(Cl)cc1)C(CN1CCCCC1)c1ccccc1` (centres undefined), for which the inhibition in experiment [1] was 32.9%; in experiment [2] it was 57.8% (active).

In the case of `CC1CCc2nc(NC(=O)c3ccco3)sc2C1` (centres undefined), the inhibition in experiment [1] was -23.2%; in experiment [2], 11.1%.

In the case of `Cc1ccc([C@@H]2CC=C(C(=O)O)[C@H](c3ccccc3)N2S(=O)(=O)c2ccccc2C)cc1`, the inhibition in experiment [1] is 0.1%; in experiment [2], -13%.

`O=C(COC(=O)CCCOc1ccc(Cl)cc1Cl)NCc1ccccc1`: the inhibition in experiment [1] is 0.2%; in experiment [2] it was 15.4%.

As to `C[C@@H]1C[C@@H]2O[C@H]2CCCCC(=O)Cc2cc(O)cc(O)c2C(=O)O1`, the inhibition in experiment [1] was 53.1% (active); in experiment [2] it was 28.7%.

Regarding `COc1ccc(N2CCN(C3CCCN(S(=O)(=O)c4ccc(C)cc4C)C3)CC2)cc1` (centres undefined), the inhibition is -13% in experiment [1] and 29.6% in experiment [2].

In the case of `O=C1NC[C@@H](Cc2ccc(O)cc2)N(CCc2cccc(F)c2)C1=O`, the inhibition was -20.2% in experiment [1], -26.9% in experiment [2], 4.3% in experiment [5] and 5.14% in experiment [6].

For `CNC(=S)NNC(=O)c1cccn(Cc2ccccc2)c1=O`, the inhibition in experiment [3] was 4.48%; in experiment [4] it was 46.7% (active).

`O=C(Nc1cccc(-c2nc3ccccc3[nH]2)c1)c1ccc(C(=O)Nc2cccc(-c3nc4ccccc4[nH]3)c2)cc1`: the inhibition in experiment [3] is 9.76%; in experiment [4] it was 10.8%.

`CCN(C(=O)Nc1cccc2ccccc12)c1ccccc1`: the figures for the inhibition in experiment [3] and in experiment [4] were 2.01% and 3.23%, respectively.

Turning to `Oc1ccc(N=Cc2c(O)ccc3ccccc23)cc1`, the results for the inhibition in experiment [3] and in experiment [4] were -3.16% and 4.09%, respectively.

In the case of `Cc1ccc(C(=O)NCC(=O)O)cc1S(=O)(=O)N1CCCCC1`, the inhibition in experiment [3] is 2.01%; in experiment [4], 5.08%.

With `COc1ccccc1C(=O)NNC(=O)c1ccc(NC(=O)c2ccccc2)cc1`, the inhibition is -8.35% in experiment [3] and 35.5% (active) in experiment [4].

The values are drawn from PubChem BioAssay.
